Experiment [1] concerns the target Calcium and integrin-binding protein 1 (Homo sapiens) (UniProt Q99828). The experiment can be described thus: Primary qHTS for Identification of Calcium Integrin Binding Protein 1 (CIB1) Competitor (AID 1508620).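 Also: GST tagged CIB1 binding a fluorescein labelled alphaIIb integrin peptide tracer; top concentration of the series differs between compounds.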 The method, boiled down: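 CIB1-GST (1 uM final) and compound incubated 15 min at room temperature before adding FITC-alphaIIb peptide tracer (100 nM final). Competition for binding read by fluorescence polarization (ex 480, em 540) after another 15 min at room temperature.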

Experiment [2] is described as follows: Primary qHTS for small molecule stabilizers of the endoplasmic reticulum resident proteome: Secreted ER Calcium Modulated Protein (SERCaMP) assay (AID 1508630). The method, boiled down:
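The SH-SY5Y reporter protocol was run at 3 concentrations up to 38.3 uM (primary) or 11 concentrations (follow-up): 16 h compound, 100 nM thapsigargin for 4 h, then extracellular luciferase luminescence.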

Experiment [3] deals with Cytochrome P450 2D6 (Homo sapiens) (UniProt P10635). The experiment can be described thus: Cytochrome P450 family 2 subfamily D member 6 (CYP2D6) small molecule antagonists: luciferase biochemical (cell-free) qHTS assay (AID 1645840; active = well fitted curve in the direction sought with a large enough effect in the repeat runs; an effect the other way counts as inactive or inconclusive; also: nearly all actives have a fitted effect of over 55% in size; also: potency is read from the fitted curve at half-maximal effect). The method, boiled down:
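P450-Glo CYP2D6 system: proluciferin substrate converted by enzyme to luciferin, read by luminescence proportional to activity. Enzyme-substrate mix with compound 10 min at room temperature, then NADPH regeneration 1 h before detection reagent.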

Experiment [4] concerns the target Cytochrome P450 2C9 (Homo sapiens) (UniProt P11712). Nature of the experiment: Cytochrome P450 family 2 subfamily C member 9 (CYP2C9) small molecule antagonists: luciferase biochemical (cell-free) qHTS assay (AID 1645842; active = well fitted curve in the direction sought with a large enough effect in the repeat runs; an effect the other way counts as inactive or inconclusive; also: nearly all actives have a fitted effect of over 55% in size; also: potency is read from the fitted curve at half-maximal effect). The method, boiled down: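 P450-Glo CYP2C9 system: proluciferin substrate with enzyme in mix containing 0.4% BSA, 10 min at room temperature, then NADPH regeneration solution added and incubated 1 h at 37C. Detection reagent stopped reaction; luminescence read after 20 min as RLU.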

A short description of experiment [5]: A High-Content qHTS Against Drug Library for the Identification of Small Molecules that Inhibit DYT1 Early Onset Primary Dystonia-Associated Cell Pathology (AID 1645839; calls by dose curve; also: series mostly up to about 46 µM). The method, boiled down: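 High-content imaging quantified EGFP-TorsinA mislocalization in HEK293-derived cells inducibly expressing DYT1 mutant torsinA, after 48 h exposure to compound given together with tetracycline induction. Cell count served as a toxicity channel alongside %pathology.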

In experiment [6] the target is Cytochrome P450 3A4 (Homo sapiens) (UniProt P08684). Nature of the experiment: Cytochrome P450 family 3 subfamily A member 4 (CYP3A4) small molecule antagonists: luciferase qHTS assay (AID 1645841; active = well fitted curve in the direction sought with a large enough effect in the repeat runs; an effect the other way counts as inactive or inconclusive; also: nearly all actives have a fitted effect of over 45% in size). The method, boiled down:
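Luminescent CYP3A4 activity readout: compounds plus enzyme-substrate mix 10 min at room temperature, reaction started with NADPH regenerating system for 1 h, stopped with detection reagent, read after 20 min. Ketoconazole served as control.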

Records with an inconclusive call do not appear. Entries that show only a call come without a potency. A number with no mark means an inactive call. Activity calls are given as the source filed them. Unless noted, calls follow the shape of the dose curve; as a rule, active = well fitted curve in the direction sought with a large enough effect; inconclusive = small, poorly fitted or top-dose-only effect, or another doubt; inactive = no such curve, though single readings can be large; an effect the other way counts as inactive or inconclusive.

Twelve molecules from PubChem BioAssay (NCATS) can be followed below.

Cytochrome P450 2D6 (Homo sapiens), sequence (P10635 whole entry, looked up): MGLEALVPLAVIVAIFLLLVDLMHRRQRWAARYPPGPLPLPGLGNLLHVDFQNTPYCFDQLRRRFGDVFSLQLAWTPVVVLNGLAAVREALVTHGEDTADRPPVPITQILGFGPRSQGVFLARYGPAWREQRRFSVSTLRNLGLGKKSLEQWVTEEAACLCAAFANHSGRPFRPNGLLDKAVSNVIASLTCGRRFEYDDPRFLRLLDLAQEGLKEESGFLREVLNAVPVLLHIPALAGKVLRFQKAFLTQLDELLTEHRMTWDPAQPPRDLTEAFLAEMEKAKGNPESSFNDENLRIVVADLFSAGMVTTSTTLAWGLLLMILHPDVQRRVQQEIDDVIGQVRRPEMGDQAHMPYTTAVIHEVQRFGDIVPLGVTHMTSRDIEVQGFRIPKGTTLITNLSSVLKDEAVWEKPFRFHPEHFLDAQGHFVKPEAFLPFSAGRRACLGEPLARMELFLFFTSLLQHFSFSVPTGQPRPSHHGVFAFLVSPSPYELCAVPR
Calcium and integrin-binding protein 1 (Homo sapiens), sequence (Q99828 whole entry, looked up): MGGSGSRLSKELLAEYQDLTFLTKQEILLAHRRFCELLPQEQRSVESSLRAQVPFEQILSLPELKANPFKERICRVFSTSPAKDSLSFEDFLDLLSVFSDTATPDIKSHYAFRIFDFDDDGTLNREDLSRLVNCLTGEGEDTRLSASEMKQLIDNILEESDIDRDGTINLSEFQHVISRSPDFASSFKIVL
Cytochrome P450 2C9 (Homo sapiens), sequence (P11712 whole entry, looked up): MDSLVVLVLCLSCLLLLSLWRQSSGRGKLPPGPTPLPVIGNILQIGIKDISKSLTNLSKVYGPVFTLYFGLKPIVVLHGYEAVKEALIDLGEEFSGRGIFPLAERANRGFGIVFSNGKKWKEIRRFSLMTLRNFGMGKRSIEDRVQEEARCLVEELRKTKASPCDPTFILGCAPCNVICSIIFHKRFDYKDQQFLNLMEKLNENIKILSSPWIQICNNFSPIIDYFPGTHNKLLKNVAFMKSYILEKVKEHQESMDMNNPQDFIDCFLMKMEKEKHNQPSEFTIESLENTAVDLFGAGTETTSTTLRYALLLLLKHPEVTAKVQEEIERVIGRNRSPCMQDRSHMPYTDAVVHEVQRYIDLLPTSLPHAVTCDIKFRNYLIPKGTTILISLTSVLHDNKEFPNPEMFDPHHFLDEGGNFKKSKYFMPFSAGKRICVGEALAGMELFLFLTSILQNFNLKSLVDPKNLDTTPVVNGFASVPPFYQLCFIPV
Cytochrome P450 3A4 (Homo sapiens), sequence (P08684 whole entry, looked up): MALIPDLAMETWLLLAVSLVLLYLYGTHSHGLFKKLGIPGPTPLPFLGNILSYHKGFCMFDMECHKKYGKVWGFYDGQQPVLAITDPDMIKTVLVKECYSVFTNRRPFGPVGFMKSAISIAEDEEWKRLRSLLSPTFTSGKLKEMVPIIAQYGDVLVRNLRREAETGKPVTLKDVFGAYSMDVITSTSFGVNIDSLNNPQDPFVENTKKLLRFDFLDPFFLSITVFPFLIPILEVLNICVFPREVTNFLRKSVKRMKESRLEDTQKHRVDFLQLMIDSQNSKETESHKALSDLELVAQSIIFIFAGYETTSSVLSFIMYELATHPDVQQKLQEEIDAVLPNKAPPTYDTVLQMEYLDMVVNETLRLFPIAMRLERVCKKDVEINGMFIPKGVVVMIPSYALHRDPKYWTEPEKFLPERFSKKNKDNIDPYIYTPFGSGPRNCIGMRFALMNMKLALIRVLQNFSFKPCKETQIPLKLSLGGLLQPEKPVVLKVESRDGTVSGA

As to `O=C1C=CC[C@@H]2[C@H]3CCCN4CCC[C@@H](CN12)[C@@H]34`, the result in experiment [1] was inactive. Further, the Potency result in experiment [2] was “inactive”.

Regarding `O=c1cccc2n1CC1CNC[C@H]2C1`, in experiment [1], the outcome was inactive. The Potency entry in experiment [2] is “inactive”.

As for `COC[C@H]1OC(=O)c2coc3c2[C@@]1(C)C1=C(C3=O)[C@@H]2CC[C@H](O)[C@@]2(C)C[C@@H]1OC(C)=O`, the outcome in experiment [1] was inactive. In addition, in experiment [2], the Potency entry was “inactive”.

With `CC[C@@H]1[C@@H](C)O[C@@](O)([C@@H](C)[C@H](O)[C@H](C)[C@H]2OC(=O)C=CC=C[C@@H](C)[C@@H]([C@@H](C)[C@@H](O)[C@H](C)[C@@]3(O)C[C@H](O[C@H]4C[C@H](O)[C@H](O)[C@H](C)O4)[C@H](CC)[C@@H](C)O3)OC(=O)C=CC=C[C@@H]2C)C[C@H]1O[C@H]1C[C@H](O)[C@H](O)[C@H](C)O1`, the result in experiment [1] was inactive. Also, the Potency result in experiment [2] is “inactive”.

Turning to `COc1ccc2c(c1)CN(C)CC2c1ccc(Cl)c(Cl)c1` (stereo unspecified), the result in experiment [1] was inactive. Also, in experiment [2], the Potency result was “inactive”.

As for `C[C@@H]1O[C@@H](O[C@@H]2C=C3CC[C@@H]4[C@@H](CC[C@]5(C)[C@H](c6ccc(=O)oc6)CC[C@@]45O)[C@@]3(C)CC2)[C@H](O)[C@H](O)[C@H]1O`, the outcome in experiment [1] was inactive. Further, the Potency entry in experiment [2] was “inactive”.

For the molecule `CCc1c(C(=O)C(N)=O)c2c(OCC(=O)O)cccc2n1Cc1ccccc1`, the result in experiment [1] was inactive. Also, the Potency result in experiment [2], in experiment [3] and in experiment [4] was “inactive” in each case.

`O=C(Nc1ccccc1-c1ccc(Cl)cc1)c1cccnc1Cl`: the outcome in experiment [1] was inactive. Further, the Potency entry in experiment [2], in experiment [5] and in experiment [4] was “inactive” each time. Further, the Potency in experiment [3] is 22.4 µM (active).

In the case of `O=[N+]([O-])/N=C1\NCCN1Cc1ccc(Cl)nc1`, in experiment [1], the result was inactive. For the same molecule, the Potency result in experiment [2], in experiment [5], in experiment [3] and in experiment [4] was “inactive” each time.

With `CC1=C(C(=O)O)N2C(=O)[C@@H](N)[C@H]2SC1`, the result in experiment [1] was inactive. Besides, the Potency result in experiment [2], in experiment [3] and in experiment [4] was “inactive” throughout. Moreover, the % pathology change, negative = correction in experiment [5] was 1.33% [at 19.1 µM].

As for `CO/C=C(/C(=O)OC)c1ccccc1Oc1cc(Oc2ccccc2C#N)ncn1`, in experiment [1], the result was inactive. Besides, the Potency result in experiment [2] and in experiment [5] was “inactive” each time. The Potency in experiment [3] is 39.9 µM (active); in experiment [4], 3.66 µM (active).

With `O=[N+]([O-])c1ccc([As](=O)(O)O)cc1`, the outcome in experiment [1] was inactive. In addition, the Potency entry in experiment [2], in experiment [3], in experiment [6] and in experiment [4] was “inactive” throughout.
